According to PubChem BioAssay:
Several values for one entry are separate records, joined by “and”; a condition that tells them apart may be missing. Identical values can stand only once.

Key:
[1] = test system: Human papillomavirus type 1a protein E7 (residues 44-93); assay: small molecules binding HPV E7 44-93 – biochemical, small-molecule microarray, residues 44-93, 635 nm fluorescence, primary screen (AID 1108); details: fluorescence 635 nm, higher = more signal;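 note: E7 fragment applied at 1 µg/mL in TBST for 1 h at 4 C; score combines spot fluorescence with its signal to noise ratio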
[2] = hepatitis C replication reporter changes, two-sided – Huh7 cells, luciferase reporter, HCV replication inhibitor project, primary screen (AID 1109); details: Huh7 HCV replicon luciferase reporter, 48 h; higher = more signal;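 note: huh7 hepatoma cells harbouring a luciferase neomycin HCV replicon reporter; luciferase luminescence as measure of HCV replicon replication; test concentration not given here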
[3] = target: Left-right determination factor 2 (Homo sapiens) (UniProt O00292); assay: small molecules binding LEFTY2 protein – biochemical, small-molecule microarray, 635 nm fluorescence scan, primary screen (AID 1110); details: higher = more signal
Left-right determination factor 2 (Homo sapiens), sequence (O00292 whole entry, looked up): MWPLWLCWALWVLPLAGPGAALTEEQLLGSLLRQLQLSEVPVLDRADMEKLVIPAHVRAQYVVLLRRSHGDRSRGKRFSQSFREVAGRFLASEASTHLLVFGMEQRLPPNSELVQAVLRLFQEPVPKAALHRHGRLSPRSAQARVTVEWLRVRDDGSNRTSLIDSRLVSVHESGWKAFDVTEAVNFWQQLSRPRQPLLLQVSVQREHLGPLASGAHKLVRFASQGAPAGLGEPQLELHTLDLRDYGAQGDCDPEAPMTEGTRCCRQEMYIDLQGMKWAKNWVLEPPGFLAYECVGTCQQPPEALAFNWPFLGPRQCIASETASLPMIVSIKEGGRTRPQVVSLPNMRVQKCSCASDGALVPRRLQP

[4] = target: Calmodulin-1 (Homo sapiens) (UniProt P0DP23); assay: small molecules binding calmodulin-1 with EGTA – biochemical, small-molecule microarray, Cy5-labelled CALM1, profiling panel (AID 1111); details: Cy5-CALM1 binding fluorescence, higher = more signal;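 note: labelled calmodulin applied in Tris saline Tween buffer holding calcium plus EGTA and DTT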
[5] = target: Calmodulin-1 (Homo sapiens) (UniProt P0DP23); assay: small molecules binding Ca-loaded calmodulin-1 – biochemical, small-molecule microarray, Cy5-labelled CALM1, plus calcium, artefact control for SMM control-protein annotation, profiling panel (AID 1112); details: Cy5-CALM1 binding fluorescence, higher = more signal;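 note: score merges spot fluorescence with signal to noise from triplicate slides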
[6] = probe aWnt5a binding to arrayed compounds – biochemical, biotinylated probe, 635/667 nm fluorescence, primary screen (AID 1113); details: small-molecule microarray, higher = more signal;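 note: score merges 667 nm fluorescence intensity with signal-to-noise per printed feature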
[7] = probe aShh binding to arrayed compounds – biochemical, biotinylated probe, 635/667 nm fluorescence, primary screen (AID 1114); details: small-molecule microarray, higher = more signal;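 note: probe is biotin-labelled aShh protein from a stem cell growth factor screen; measures binding of labelled protein to compounds printed on the slide; score merges feature fluorescence at 667 nm with signal-to-noise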
[8] = probe aNog binding to arrayed compounds – biochemical, biotinylated probe, 635/667 nm fluorescence, primary screen (AID 1115); details: small-molecule microarray, higher = more signal;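 note: probe is biotinylated aNog protein used at 0.15 µg/mL for 1 h at 4 C; z-score combines 667 nm fluorescence of each spot with its signal to noise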
[9] = target: Torsin-1A-interacting protein 1 (Homo sapiens) (UniProt Q5JTV8); assay: compound microarray binding of lysate hLAP1 – cell lysate, small-molecule microarray, COS7 lysate, 635/667 nm fluorescence, primary screen (AID 1116); details: 635 nm fluorescence, higher = more signal
Torsin-1A-interacting protein 1 (Homo sapiens), sequence (Q5JTV8 whole entry, looked up): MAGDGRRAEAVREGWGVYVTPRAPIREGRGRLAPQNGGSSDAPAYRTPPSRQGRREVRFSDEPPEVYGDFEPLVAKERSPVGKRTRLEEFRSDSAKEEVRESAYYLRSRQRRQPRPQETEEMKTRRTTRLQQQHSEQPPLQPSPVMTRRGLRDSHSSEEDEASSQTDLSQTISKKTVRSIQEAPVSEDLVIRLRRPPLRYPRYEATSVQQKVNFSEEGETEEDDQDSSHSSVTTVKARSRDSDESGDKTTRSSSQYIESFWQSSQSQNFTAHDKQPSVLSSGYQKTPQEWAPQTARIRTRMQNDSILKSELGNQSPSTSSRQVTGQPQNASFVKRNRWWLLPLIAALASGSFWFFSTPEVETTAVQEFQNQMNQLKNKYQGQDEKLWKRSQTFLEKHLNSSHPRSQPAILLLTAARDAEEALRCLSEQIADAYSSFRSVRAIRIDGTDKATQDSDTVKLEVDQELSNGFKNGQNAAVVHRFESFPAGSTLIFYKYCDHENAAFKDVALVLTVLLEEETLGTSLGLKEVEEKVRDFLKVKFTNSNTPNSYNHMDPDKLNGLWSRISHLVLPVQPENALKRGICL

[10] = target: Alpha-bungarotoxin (Bungarus multicinctus) (UniProt P60615); assay: compounds binding labelled alpha-BTX control protein – biochemical, small-molecule microarray, Alexa647 label, 635/667 nm fluorescence, artefact control for SMM control protein annotation, profiling panel (AID 1117); details: alpha-BTX-A647 binding fluorescence, higher = more signal
Alpha-bungarotoxin (Bungarus multicinctus), sequence (P60615 whole entry, looked up): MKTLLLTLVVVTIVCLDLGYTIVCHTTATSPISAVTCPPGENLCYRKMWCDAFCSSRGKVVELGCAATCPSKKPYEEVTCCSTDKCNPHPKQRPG

Structure (SMILES) | composite z-score [1] | z-score [2] | composite z-score [3] | composite z-score [4] | composite z-score [5] | composite z-score [6] | composite z-score [7] | composite z-score [8] | composite z-score [9] | composite z-score [10]
C=CCN(CCCCC)C(=O)C1N(CCCCCCO)C(=O)C2C(C(=O)O)C3C=CC21O3 (stereo not given) | -0.37 and -0.151 | -0.415 and -0.545 | -0.978 and -2.49 | -1.53 and -0.747 | -0.155 and 0.379 | -0.256 and -0.258 | -0.0626 and -0.156 | -0.0784 and -0.208 | 0.257 and -1.03 | -1.31 and -1.22
CO[C@@H]1C=CCC(=O)N2CCC[C@H]2C(=O)OC[C@H](C)C(=O)OC[C@H]1C | 0.172 | 0.182 | 0.96 | -0.594 | -1.16 | -0.202 | -0.352 | -0.216 | 0.568 | -0.0037
C=C[C@@H](OC)[C@H](O)c1ccc(O)c(F)c1 | -0.829 and -1.4 | 0.0695 and 0.896 | -1.68 and -1.07 | -0.692 and -1.45 | -0.898 and -1.11 | -0.328 and -0.268 | -0.0553 and -0.0709 | -0.564 and -0.908 | -0.104 and -0.362 | -1.14 and -0.617
COC(=O)[C@@]1(Cc2ccc(F)cc2)[C@H]2c3cc(C(=O)N4CCCC4)n(Cc4c(CO)[nH]cc(C)c4=O)c3C[C@H]2CN1C(=O)c1ccccc1 | 0.866 and 0.952 | -1.31 and -1.38 | -0.0537 and -0.837 | 1.41 and 0.252 | 0.249 and 0.299 | 1.02 and 0.132 | 2.2 and 0.182 | 2.71 and 1.27 | 0.959 and 1.72 | 0.234 and -0.124
CCOC(=O)C[C@H]1[C@H](OC(=O)c2ccccc2-c2ccccc2)[C@@H](NC(=O)Cc2ccc(OC)cc2)c2cc(OCCCO)ccc2N1C(=O)c1ccc2ccccc2n1 | 0.005 and 0.188 | -1.38 and -0.367 | 0.417 and 0.0866 | 0.174 and 1.45 | 0.141 and 0.318 | 0.0031 and 0.0512 | -0.0681 and -0.0146 | 0.0926 and -0.111 | 0.032 and 0.747 | 0.572 and 0.924
C[C@@H]1CC[C@H]2C(=O)NC[C@@H](O)CN2[C@H]1c1ccc(Br)cc1 | 0.111 and -0.325 | -0.376 and -0.362 | -0.0095 and 0.204 | -0.234 and -0.448 | -0.342 and -0.438 | -0.0758 and -0.0405 | -0.138 and 0.235 | 0.0014 and -0.194 | 0.36 and 0.348 | 0.141 and -0.195
C=CCN(Cc1ccccc1)C(=O)C1N(CCCCCCO)C(=O)C2C(C(=O)O)C3C=CC21O3 (stereo not given) | -0.352 and -1.02 | 0.0022 and 0.118 | -2.37 and -4.16 | -0.326 and -0.505 | 0.498 and 0.722 | -0.219 and -0.332 | -0.0709 and -0.0035 | -0.0211 and -0.316 | 0.193 and 0.0816 | -1.13 and -1.12
CCOC(=O)C[C@H]1[C@H](OC(=O)c2ccccc2-c2ccccc2)[C@@H](NC(=O)Cc2ccc(OC)cc2)c2cc(OCCCO)ccc2N1C(=O)Cc1ccc(OC)cc1 | 0.361 and -0.687 | -0.912 and -0.962 | 0.422 and -0.519 | 1.11 and -0.163 | 0.971 and -0.309 | -0.0346 and -0.0107 | 0.412 and -0.0977 | 0.811 and 0.467 | 0.477 and 0.415 | 0.873 and 0.224
C=CCN(CCCCC)C(=O)C1N(C(C)(C)CO)C(=O)C2C(C(=O)O)C3C=CC21O3 (stereo not given) | -2.03 and -0.698 | -0.954 and -0.659 | -1.51 and -1.83 | -0.569 and -0.284 | 0.515 and 1.07 | -0.297 and -0.176 | -0.0626 and -0.138 | -0.0809 and 0.274 | -1.47 and -0.47 | -1.26 and -2.68
CC(CO)N1C(=O)[C@@H]2C3C(=O)OCCC=C[C@H]3OC23C=CCN(Cc2ccccc2)C(=O)[C@@H]13 (stereo not given in full) | 0.0364 and -1.19 | -1.12 and -0.667 | -1.26 and -1.45 | -0.792 and 0.0954 | -0.803 and 0.748 | -0.154 and -0.21 | -0.291 and -0.154 | 0.211 and -0.246 | 1.29 and -0.62 | -1.73 and -0.88
CN1C(=O)C2CC=C([C@H]3Oc4ccccc4S(=O)(=O)N4CCC[C@@H]34)CC2C1=O (stereo not given in full) | -1.21 and -1.99 | -0.539 and -0.95 | -0.356 and 0.11 | -0.931 and -0.686 | -0.803 and -0.798 | -0.1 and -0.0125 | -0.0553 and -0.0146 | -0.172 and -0.324 | 0.0203 and 0.0568 | 0.0847 and -0.814
COCn1c2ccccc2c2nnc(C(C)=O)nc21 | -0.421 and 0.238 | -0.366 and 0.141 | 0.486 and 0.305 | -0.338 and -0.015 | -0.462 and -0.409 | -0.182 and -0.124 | -0.282 and -0.0769 | -0.294 and -0.158 | 0.184 and 0.0111 | 0.0727 and 0.378
CC(=O)OC[C@H]1O[C@H](C#CC(C)(C)C)C=C[C@@H]1OC(C)=O | 1.31 | -1.94 | 0.934 | 0.957 | 0.189 | -0.191 | 0.0596 | -0.433 | 0.852 | 1.09
CCCNC(=O)OC[C@H]1O[C@H](CCON=C(C)CCC(=O)OC[C@H]2O[C@H](C#Cc3ccccc3)C=C[C@@H]2Oc2ccc(C)cc2)C=C[C@@H]1Oc1ccc(OC)cc1 | -1.27 | -0.564 | 0.272 | -0.309 | -0.465 | -0.258 | -0.174 | -0.332 | -0.492 | 0.0642
C=CCN(CCCCC)C(=O)C1N(c2ccc(CCO)cc2)C(=O)C2C(C(=O)O)C3C=CC21O3 (stereo not given) | -0.351 and -0.928 | 0.471 and -0.235 | -2.25 and -3.05 | -1.51 and -0.989 | -0.455 and -0.143 | -0.23 and -0.316 | -0.0769 and -0.0866 | -0.387 and -0.332 | 0.143 and 0.422 | -2.97 and -1.37
CC[C@@H]1C(Sc2ccccc2)C(C(=O)O)[C@H](c2ccc(C)cc2)N1S(=O)(=O)c1ccc(C)cc1 (stereo not given in full) | 1.1 and 1.34 | -0.17 and -0.556 | -0.311 and 0.047 | 1.98 and 1.65 | 0.345 and 0.527 | 0.138 and 0.155 | 0.108 and 0.116 | 0.942 and 0.002 | 1.06 and 1.19 | 0.836 and 1.14
C=CCN(C(=O)C1N(C(C)(C)CO)C(=O)C2C(C(=O)O)C3C=CC21O3)c1ccc(OC)cc1 (stereo not given) | -0.391 and -1.24 | 1.82 and -0.0108 | -2 and -4.13 | -0.547 and -0.928 | 0.455 and -0.116 | -0.256 and -0.116 | 0.0611 and -0.283 | 0.265 and -0.0827 | 1.86 and -0.125 | -2.34 and -2.48
O=C1NC(=O)C2C1C=CC(C(O)c1ccc([N+](=O)[O-])cc1)N2Nc1ccc(Cl)cc1Cl (stereo not given) | 0.481 and -0.621 | 0.175 and -1.19 | -0.176 and -0.0882 | 1.01 and 1.48 | 0.436 and 0.0078 | -0.0566 and 0.0775 | 0.0326 and -0.241 | 1.94 and 2.12 | 1.9 and 1.62 | 1.18 and 1.56
CO[C@@H]1COC(=O)CC=C[C@H](C)[C@@H](NS(=O)(=O)c2ccc(C)cc2)COC(=O)CC=C[C@@H]1C | 0.494 and -1.3 | -1.06 and -1.76 | 0.687 and 0.845 | -0.653 and -0.748 | -1.02 and -1.12 | -0.101 and -0.126 | 0.0121 and -0.156 | -0.23 and -0.289 | 0.149 and 0.483 | 1.15 and -0.0808
CC(C)[Si]1(C(C)C)OCc2cc(CCCc3cc4c(c(CCc5ccccc5)n3)[Si](C(C)C)(C(C)C)OC4)nc(CCc3ccccc3)c21 | 0.206 and 0.469 | -1.17 and -0.347 | 0.0155 and 0.497 | -0.372 and -0.238 | 0.797 and -0.487 | -0.152 and -0.148 | -0.27 and 0.0141 | -0.139 and -0.0168 | -0.421 and 0.248 | -1.36 and 0.0493
C#CCN1C(/C=C/c2ccccc2)C(=O)OC[C@H]1c1ccccc1 (stereo not given in full) | 0.267 and 0.514 | -1 and -2.09 | 0.673 and 0.247 | -0.451 and -0.295 | -0.545 and -0.383 | -0.0033 and -0.0607 | 0.0328 and -0.138 | -0.115 and -0.385 | 0.341 and -0.35 | 0.348 and -0.144
CO[C@H]1COC(=O)CC=C[C@H](C)[C@H](OC)COC(=O)[C@@H](C)COC(=O)CC=C[C@@H]1C | 0.25 and -0.333 | 0.228 and 0.343 | 0.953 and 0.546 | -1.51 and -1.76 | -1.68 and -2.71 | -0.0172 and -0.147 | -0.304 and 0.0899 | -0.194 and -0.176 | 0.123 and -0.771 | -0.683 and -0.62
COC(=O)C1=C(C)N(Cc2ccccc2)[C@]23O[C@](C(=O)OC)(C(=O)N2[C@@H]1c1ccccc1)[C@@H](c1ccccc1)[C@@H]3C(=O)c1ccccc1 | 0.189 and -0.932 | 0.989 and 0.471 | 0.494 and 0.9 | 1.43 and -1.06 | 0.589 and -0.256 | -0.0417 and -0.137 | -0.276 and -0.16 | -0.0315 and -0.226 | 0.296 and -0.228 | 0.932 and -0.0514
